Screen size: about 340,000 compounds; about 1,700 (0.5%) were called active. The sample holds actives, similar compounds and a random draw of the others, so the mix is not that of the screen. A number with no mark means an inactive call. Cut-off read from the data, not from the text of the source: active = inhibition above about 40%; inactive = the rest.
target: Cysteine protease ATG4B (Homo sapiens) (UniProt Q9Y4P1); assay: ATG4B protease inhibitors, primary screen, biochemical, fluorescence, uHTS (AID 504462); settings: ATG4B cleavage of LC3-PLA2, NBD-HPC fluorescence, 1 h; at 8.33 µM; active compounds read high
Sequence (Q9Y4P1 whole entry, looked up): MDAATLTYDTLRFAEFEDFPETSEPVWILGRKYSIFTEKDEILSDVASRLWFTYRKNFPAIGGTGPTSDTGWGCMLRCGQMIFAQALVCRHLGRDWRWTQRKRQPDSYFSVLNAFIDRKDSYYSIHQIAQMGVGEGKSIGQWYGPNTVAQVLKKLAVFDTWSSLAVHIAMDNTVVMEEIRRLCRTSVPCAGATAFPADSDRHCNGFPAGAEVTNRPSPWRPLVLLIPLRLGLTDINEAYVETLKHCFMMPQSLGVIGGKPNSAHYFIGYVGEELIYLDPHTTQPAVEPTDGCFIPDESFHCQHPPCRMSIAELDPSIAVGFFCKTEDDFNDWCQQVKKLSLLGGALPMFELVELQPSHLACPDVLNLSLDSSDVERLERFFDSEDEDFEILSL

Compound | inhibition
CC(=O)Nc1ccc(C(=O)Nc2nc(-c3cc(C)n(Cc4ccccc4)c3C)cs2)cc1 | 43.1% (active)
CC(C(=O)NCCc1ccc(S(N)(=O)=O)cc1)N1C(=O)CC(C)(C)Sc2ccccc21 (configuration not stated) | 1.71%
COC(=O)c1c(NC(=O)COC(=O)[C@@H](NS(=O)(=O)c2ccccc2)C(C)C)sc2c1CCC2 | 71% (active)
O=C(COCc1cc(-c2ccc3c(c2)OCO3)on1)N1CCN(c2cccc(Cl)c2)CC1 | 5.35%
Oc1c(Cl)cc(Cl)c(Cl)c1Cc1c(O)c(Cl)cc(Cl)c1Cl | 87.4% (active)
O=C1C(=O)N(CC2COc3ccccc3O2)c2ccccc21 (configuration not stated) | 72.1% (active)
CC1CCCC(NC(=O)c2cc(-c3ccncc3)nc3ccccc23)C1C (configuration not stated) | -8.76%
Cc1cc(C)n(-c2nnc(C)n2NC(=O)c2cccc(Cl)c2)n1 | -11.2%
O=C(c1ccco1)N1CCN(CC(=O)N(C2CCCCC2)C2CCS(=O)(=O)C2)CC1 (configuration not stated) | 0.94%
Cc1ccc(N2CC(C(=O)NCCS(=O)(=O)N3CCN(c4ccccc4)CC3)CC2=O)cc1 (configuration not stated) | -5.93%
O=C(Nc1cccc(Cl)c1N1CCOCC1)c1cccnc1 | -5.52%
CSCCC(NS(=O)(=O)c1ccc2c(c1)oc(=O)n2C)C(=O)NCc1ccccc1 (configuration not stated) | -9.32%
Cc1ccc(Nc2cc(=O)n(C3CCCCC3)c(=O)[nH]2)cc1C | 49.4% (active)
COc1ccccc1CCNC(=O)CSc1nnc2ccc(-c3cccnc3)nn12 | 0.74%
COc1ccc(/C=N/n2nnnc2N)cc1OC | 4.77%
CC1=C/C(=N\S(=O)(=O)c2ccccc2)C(C(C)C)=CC1=O | 66% (active)
CCc1ccc(/C=C2\SC(N3CCOCC3)=NC2=O)cc1 | -5.05%
O=C(NCC1COc2ccccc2O1)C1(c2ccccc2)CCCC1 (configuration not stated) | 4.25%
Cc1ccc(NC(=O)CC2S/C(=N/N=C3\CCCc4ccccc43)NC2=O)cc1 (configuration not stated) | 41.3% (active)
Cn1cc[n+](C)c1COc1ccc(C=O)cc1 | 6.27%
O=C(COc1ccc(S(=O)(=O)NCc2ccccc2)cc1)N1CCOCC1 | 0.8%
CCN=C1SC(CC(=O)Nc2ccc(C)cc2)C(=O)N1CC (configuration not stated) | -0.27%

Compound | inhibition
Cn1cc(Cl)c(C(=O)NNC(=S)Nc2cccc(Cl)c2)n1 | -0.09%
O=C(c1ccncc1)N1CCN(S(=O)(=O)c2cccc([N+](=O)[O-])c2)CC1 | -1.28%
COc1ccccc1CNC(=O)COC(=O)c1cccs1 | 0.37%
N#Cc1c(-c2ccc(F)cc2)nc(-c2ccccc2)[nH]c1=O | 5.66%
Cc1cc(NC(=O)CSc2nc(C(C)C)nc3sc4c(c23)CCC(C)C4)no1 (configuration not stated) | -8.31%
COc1ccc(-n2nc3c(c2NC(=O)c2ccc(N4C(=O)CCC4=O)cc2)CSC3)cc1 | 1.88%
O=C1c2ccccc2C(=O)N1CCC(c1ccccc1)c1ccco1 (configuration not stated) | 15.9%
COC(=O)N/N=C/c1c[n+]([O-])c2ccccc2[n+]1[O-] | -2.96%
CC1O[C@H](OC2C(COC3OC(CO)C(O)[C@H](O)C3O)OC(OC3CC[C@]4(C)C(CC[C@@]5(C)[C@@H]4C=C[C@]46OC[C@@]7(CCC(C)(C)C[C@H]74)C(O)C[C@@]56C)C3(C)C)C(O)C2O)C(O)C(O)C1O (some centres not stated) | -8.64%
O=C(/C=C/c1ccc(Cl)cc1)N1CCN(c2ccccc2[N+](=O)[O-])CC1 | 41.9% (active)
CN(CC(=O)NCc1ccc(Cl)cc1)S(=O)(=O)c1cccs1 | -5.56%
CC1CN(Cc2ccccc2)C(=S)NC1=O (configuration not stated) | -11%
FC(F)(F)c1cccc(NC(=S)Nc2cccc(Cl)c2)c1 | 44.3% (active)
Cc1cccc(N2CCN(C(c3ccc(N(C)C)cc3)c3nnnn3C(C)(C)C)CC2)c1C (configuration not stated) | -1.38%
CN1C(=O)[C@H]2[C@@H](C3CC3)N3C(=O)CN(Cc4ccccc4)C(=O)[C@@]3(C)[C@H]2C1=O | 0.76%
CCCCN(C1CCS(=O)(=O)C1)S(=O)(=O)c1ccc(C(C)C)cc1 (configuration not stated) | 6.86%
CC(OC(=O)c1ccc(-n2cnnn2)cc1)C(=O)NCc1ccccc1 (configuration not stated) | -0.42%
CC(C)(C)C1CCc2c(sc3nc(SCC(N)=O)nc(N)c23)C1 (configuration not stated) | 42.8% (active)
CCCCn1c(N)c(N(CC(C)C)C(=O)CSc2ccc([N+](=O)[O-])cc2)c(=O)[nH]c1=O | 8.17%
O=C(NCCCO)/C(=C\C=C\c1ccccc1)NC(=O)c1ccccc1Cl | -7.32%
CCCC1=Nc2cc(C(=O)NCCN3CCCC3)ccc2Sc2ccccc21 | 3.01%
O=C(O)C1=NN(c2c(F)c(F)cc(F)c2F)C(=O)CC1 | -1.19%

Compound | inhibition
O=C(NCc1cccc(CNC(=O)Nc2cccc(O)c2)c1)Nc1cccc(O)c1 | 27.4%
COCCN1C=C2C(=O)C(C)(OC(=O)C3CCCC3)C(=O)C=C2C=C1c1ccsc1 (configuration not stated) | 2.63%
O=C(CN1C(=O)C2C3C=CC(C3)C2C1=O)NCC1COc2ccccc2O1 (configuration not stated) | 0.03%
CC(=O)NC1(c2cccc(F)c2)CCN(CC(=O)NC(C)C)CC1 | -3.58%
COc1ccc(Br)cc1C(=O)NC(=S)Nc1cc(-c2nc3ccccc3[nH]2)ccc1C | 65% (active)
CC(C)(C)c1ccc(OC2=CS(=O)(=O)c3ccccc32)cc1 | 46.1% (active)
COc1cccc(N2C(=O)CN(Cc3ccccc3)C2=S)c1 | 25.8%
Cc1ccc(N=C2NC(=O)/C(=C/C=C/c3ccco3)S2)cc1C | 47.9% (active)
Cc1cccc(NC(=S)NCCc2ccc(F)cc2)c1C | 20.9%
O=C(NCCCc1ccccc1)C(=O)c1c[nH]c2ccccc12 | 0.84%
Cc1ccc(CNC(=O)CCN2C(=O)[C@@H]3Cc4ccccc4CN3C2=O)cc1 | 2.31%
CCOC(=O)c1c(-c2ccccc2)oc2cc(Br)c(O)c(C=O)c12 | 49.9% (active)
Cc1ccc(C2=Nc3c(ccc4ccccc34)C(c3ccncc3)=NN2)cc1 | 60.3% (active)
COc1ccc(S(=O)(=O)Nc2cc(C)on2)cc1NC(C)=O | -6.89%
O=C1CSC(=S)N1/N=C/c1ccc(O)c([N+](=O)[O-])c1 | 74.7% (active)
CC(=O)c1c(N2CCOCC2)nc(=S)n(Cc2ccccc2)c1C | -2.2%
CC(Sc1nnc(-c2ccccc2F)n1C1CC1)C(N)=O (configuration not stated) | -8.94%
O=C(O)c1ccc([N+](=O)[O-])cc1Sc1ccsc1 | 5.83%
O=C1CN(C(=O)COc2c(Cl)cccc2Cl)c2ccccc2N1 | -0.21%
COc1ccc(NC(=O)CC2SC(N3CCCCC3)=NC2=O)cc1OC (configuration not stated) | -1.9%
O=c1c2sccc2nc(SCc2cc(=O)n3ccccc3n2)n1-c1ccc(Br)cc1 | 47.5% (active)
O=C(Nc1ccccc1Cc1ccccc1)c1ccc2c(c1)SC1=NS(=O)(=O)CCN12 | -8.36%

Compound | inhibition
NS(=O)(=O)c1ccc(NC(=S)Nc2ccc(Br)c(Cl)c2)cc1 | 1.95%
Cc1ccc2[nH]c(=O)c(CC=C(Cl)Cl)c(C)c2c1 | -4.78%
Nc1c(Cl)cc(-c2csc(N3CCCC3c3nc4cc(Cl)c(Cl)cc4n3CCOCCO)n2)cc1Cl (configuration not stated) | -22.9%
Cc1cccc(C)c1-n1c(C)cc(/C=C2\C(=O)NN(c3ccccc3)C2=O)c1C | 50.9% (active)
O=C(COC(=O)c1ccc2c(c1)OCCO2)NCc1ccccc1Cl | 22.8%
COc1ccc(/C=N/NC(=O)C2CC2)c(OC)c1OC | -2.43%
COc1cccc(NC(=O)NCc2ccc(F)cc2)c1 | 46.2% (active)
O=C(CSc1nc2ccccc2[nH]1)N/N=C/C=C\c1ccccc1[N+](=O)[O-] | 7.51%
O=C(O)c1ccc(S(=O)(=O)N2CCOCC2)o1 | 0.56%
Cc1ccc(C2=N/C(=C\c3ccc(OS(=O)(=O)c4ccc(C)cc4)cc3)C(=O)O2)cc1 | -3.55%
COc1ccc(NC(=O)CSc2nnc(Cc3ccccc3)c(=O)n2N)cc1 | -4.35%
CCc1ccccc1NC(=O)CCOc1ccccc1 | -0.7%
COc1cc2ccccc2cc1C(=O)Nc1ccccc1C | -2.98%
O=C(Nc1cccc(F)c1)NC1CCCCCCC1 | 14.1%
N#CCC(=O)N/N=C/c1cn(Cc2ccc3ccccc3c2)c2ccccc12 | -9.5%
COC(=O)c1c(NC(=O)c2c(Cl)cnn2C)sc(C)c1C | -7.14%
O=C(O)c1ccccc1/C=N/Nc1ccc(S(=O)(=O)Nc2ccc(Cl)cc2)cc1[N+](=O)[O-] | 1.28%
O=C(N[C@@H](Cc1c[nH]c2ccccc12)C(=O)O)OCC1c2ccccc2-c2ccccc21 | 61.3% (active)
CS(=O)(=O)Nc1ccc(C(=O)N2CCCC2)cc1 | -2.74%
CC(=O)c1c(C)[nH]c(C(=O)NCCCN2CCCC2)c1C | -3.1%
C=C(C)CSc1nc(N)c2c3c(sc2n1)CCC3 | 17.7%

From PubChem BioAssay AID504462 (Sanford-Burnham Center for Chemical Genomics, 2011)
